Consider 39 targets from the supplement of paper PMC10849652.

The full data set covers some 7,900 targets. This sample favours those with a hit. About 0.6% of all pairs of compound and target were hits. Unmarked numbers belong to inactive results.

Sequence of UniProt Q5H8A4 (Q5H8A4 whole entry, looked up): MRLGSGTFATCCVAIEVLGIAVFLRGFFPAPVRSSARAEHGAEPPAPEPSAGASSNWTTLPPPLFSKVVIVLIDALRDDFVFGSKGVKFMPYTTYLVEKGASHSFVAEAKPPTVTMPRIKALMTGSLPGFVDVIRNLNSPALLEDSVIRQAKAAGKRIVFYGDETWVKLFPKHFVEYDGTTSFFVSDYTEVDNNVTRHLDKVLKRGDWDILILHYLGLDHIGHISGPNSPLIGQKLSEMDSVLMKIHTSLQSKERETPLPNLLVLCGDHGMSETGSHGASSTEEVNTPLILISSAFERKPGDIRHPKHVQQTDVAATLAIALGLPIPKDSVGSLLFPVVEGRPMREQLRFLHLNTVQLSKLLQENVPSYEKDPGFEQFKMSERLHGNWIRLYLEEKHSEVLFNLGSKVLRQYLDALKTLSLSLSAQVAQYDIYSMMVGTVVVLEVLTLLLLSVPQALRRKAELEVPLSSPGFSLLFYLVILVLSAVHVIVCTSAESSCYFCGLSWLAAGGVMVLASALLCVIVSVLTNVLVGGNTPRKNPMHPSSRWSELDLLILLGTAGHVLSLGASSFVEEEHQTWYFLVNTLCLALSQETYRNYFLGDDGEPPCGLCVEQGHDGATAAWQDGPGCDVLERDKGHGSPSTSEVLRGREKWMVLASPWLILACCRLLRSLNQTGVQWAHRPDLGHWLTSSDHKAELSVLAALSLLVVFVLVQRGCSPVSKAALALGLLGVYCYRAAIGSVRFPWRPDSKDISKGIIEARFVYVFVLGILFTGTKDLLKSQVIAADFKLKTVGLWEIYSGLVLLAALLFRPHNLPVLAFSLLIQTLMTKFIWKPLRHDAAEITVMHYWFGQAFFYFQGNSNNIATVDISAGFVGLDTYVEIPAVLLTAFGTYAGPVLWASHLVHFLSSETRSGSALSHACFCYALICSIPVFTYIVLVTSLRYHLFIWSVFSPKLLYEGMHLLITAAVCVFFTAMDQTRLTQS
Sequence of UniProt P62191 (P62191 whole entry, looked up): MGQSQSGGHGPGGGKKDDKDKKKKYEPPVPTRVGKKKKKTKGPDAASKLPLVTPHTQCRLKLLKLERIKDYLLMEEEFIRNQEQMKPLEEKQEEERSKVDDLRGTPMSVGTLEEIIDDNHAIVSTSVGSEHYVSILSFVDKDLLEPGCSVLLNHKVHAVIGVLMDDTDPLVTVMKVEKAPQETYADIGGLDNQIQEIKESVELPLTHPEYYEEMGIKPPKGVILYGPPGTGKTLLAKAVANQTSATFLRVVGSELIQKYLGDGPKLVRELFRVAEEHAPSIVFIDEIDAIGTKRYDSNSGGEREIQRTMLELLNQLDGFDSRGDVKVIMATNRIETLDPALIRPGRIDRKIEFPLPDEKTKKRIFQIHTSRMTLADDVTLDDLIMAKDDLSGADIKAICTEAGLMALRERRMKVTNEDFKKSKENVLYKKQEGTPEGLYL
Sequence of UniProt Q14181 (Q14181 whole entry, looked up): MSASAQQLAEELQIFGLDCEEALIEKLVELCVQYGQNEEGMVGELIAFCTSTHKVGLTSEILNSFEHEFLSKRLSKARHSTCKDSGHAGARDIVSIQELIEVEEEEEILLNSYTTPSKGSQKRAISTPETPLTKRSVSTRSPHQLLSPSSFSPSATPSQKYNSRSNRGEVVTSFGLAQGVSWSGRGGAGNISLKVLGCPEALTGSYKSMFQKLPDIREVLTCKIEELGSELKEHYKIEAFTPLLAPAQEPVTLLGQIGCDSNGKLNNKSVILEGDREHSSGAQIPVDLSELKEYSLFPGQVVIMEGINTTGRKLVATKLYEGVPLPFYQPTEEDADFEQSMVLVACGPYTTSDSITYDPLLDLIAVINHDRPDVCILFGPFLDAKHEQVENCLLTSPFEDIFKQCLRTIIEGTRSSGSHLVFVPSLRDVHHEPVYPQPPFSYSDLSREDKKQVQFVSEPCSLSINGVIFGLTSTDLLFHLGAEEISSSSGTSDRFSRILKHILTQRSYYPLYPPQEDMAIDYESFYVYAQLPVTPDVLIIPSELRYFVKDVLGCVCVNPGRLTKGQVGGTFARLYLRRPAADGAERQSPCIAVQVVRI
Sequence of UniProt Q9Y478 (Q9Y478 whole entry, looked up): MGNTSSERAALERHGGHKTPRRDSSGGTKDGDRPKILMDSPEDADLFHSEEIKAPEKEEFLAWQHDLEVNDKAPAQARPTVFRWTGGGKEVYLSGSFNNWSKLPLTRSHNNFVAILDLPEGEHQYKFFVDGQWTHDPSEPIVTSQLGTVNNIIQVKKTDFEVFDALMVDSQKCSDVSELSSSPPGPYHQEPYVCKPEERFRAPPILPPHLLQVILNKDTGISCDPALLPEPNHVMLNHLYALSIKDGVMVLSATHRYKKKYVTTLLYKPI
Sequence of UniProt Q16537 (Q16537 whole entry, looked up): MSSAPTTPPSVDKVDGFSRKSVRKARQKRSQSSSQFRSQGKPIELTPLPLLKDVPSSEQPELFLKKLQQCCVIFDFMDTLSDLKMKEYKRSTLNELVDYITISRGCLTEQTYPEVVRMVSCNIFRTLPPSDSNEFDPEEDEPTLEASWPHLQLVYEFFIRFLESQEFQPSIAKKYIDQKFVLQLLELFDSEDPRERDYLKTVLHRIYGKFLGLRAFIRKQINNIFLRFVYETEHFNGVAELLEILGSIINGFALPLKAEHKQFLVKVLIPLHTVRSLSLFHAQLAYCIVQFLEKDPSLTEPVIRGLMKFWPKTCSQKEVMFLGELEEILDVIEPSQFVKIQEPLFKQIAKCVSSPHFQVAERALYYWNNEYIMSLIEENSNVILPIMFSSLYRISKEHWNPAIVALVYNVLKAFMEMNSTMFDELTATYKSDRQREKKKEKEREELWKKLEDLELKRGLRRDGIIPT
Sequence of UniProt Q9H5K3 (Q9H5K3 whole entry, looked up): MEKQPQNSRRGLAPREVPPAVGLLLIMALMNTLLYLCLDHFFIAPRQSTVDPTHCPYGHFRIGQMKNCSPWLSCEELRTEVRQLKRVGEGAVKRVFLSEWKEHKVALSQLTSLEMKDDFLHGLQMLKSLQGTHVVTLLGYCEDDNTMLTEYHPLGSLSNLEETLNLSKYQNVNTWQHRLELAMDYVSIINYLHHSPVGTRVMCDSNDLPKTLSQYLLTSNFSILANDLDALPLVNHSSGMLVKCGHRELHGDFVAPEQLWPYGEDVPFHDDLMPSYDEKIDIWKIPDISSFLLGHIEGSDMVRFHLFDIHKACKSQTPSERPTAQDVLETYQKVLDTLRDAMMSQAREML
Sequence of UniProt O00231 (O00231 whole entry, looked up): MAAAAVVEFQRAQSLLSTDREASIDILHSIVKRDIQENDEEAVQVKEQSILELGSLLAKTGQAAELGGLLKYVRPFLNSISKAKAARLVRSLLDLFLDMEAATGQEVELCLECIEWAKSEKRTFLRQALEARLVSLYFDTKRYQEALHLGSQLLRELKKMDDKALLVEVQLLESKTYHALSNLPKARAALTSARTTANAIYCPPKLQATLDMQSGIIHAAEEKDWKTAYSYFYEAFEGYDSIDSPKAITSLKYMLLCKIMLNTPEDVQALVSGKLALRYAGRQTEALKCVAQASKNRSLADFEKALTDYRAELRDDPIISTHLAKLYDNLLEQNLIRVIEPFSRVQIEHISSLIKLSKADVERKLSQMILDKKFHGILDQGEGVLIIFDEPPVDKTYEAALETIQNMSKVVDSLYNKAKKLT
Sequence of UniProt Q9UKL6 (Q9UKL6 whole entry, looked up): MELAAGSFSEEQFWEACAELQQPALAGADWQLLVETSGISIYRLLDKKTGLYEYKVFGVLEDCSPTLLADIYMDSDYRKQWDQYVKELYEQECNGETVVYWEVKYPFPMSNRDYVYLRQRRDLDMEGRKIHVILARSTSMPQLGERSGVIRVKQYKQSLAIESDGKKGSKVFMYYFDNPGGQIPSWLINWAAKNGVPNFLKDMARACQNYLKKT
Sequence of UniProt P41247 (P41247 whole entry, looked up): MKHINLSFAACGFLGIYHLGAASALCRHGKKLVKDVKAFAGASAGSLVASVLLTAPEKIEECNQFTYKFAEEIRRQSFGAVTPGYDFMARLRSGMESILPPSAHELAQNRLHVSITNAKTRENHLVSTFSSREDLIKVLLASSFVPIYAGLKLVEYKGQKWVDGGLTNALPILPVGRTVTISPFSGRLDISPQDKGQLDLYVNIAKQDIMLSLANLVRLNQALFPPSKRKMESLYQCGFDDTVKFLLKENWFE
Sequence of UniProt P06737 (P06737 whole entry, looked up): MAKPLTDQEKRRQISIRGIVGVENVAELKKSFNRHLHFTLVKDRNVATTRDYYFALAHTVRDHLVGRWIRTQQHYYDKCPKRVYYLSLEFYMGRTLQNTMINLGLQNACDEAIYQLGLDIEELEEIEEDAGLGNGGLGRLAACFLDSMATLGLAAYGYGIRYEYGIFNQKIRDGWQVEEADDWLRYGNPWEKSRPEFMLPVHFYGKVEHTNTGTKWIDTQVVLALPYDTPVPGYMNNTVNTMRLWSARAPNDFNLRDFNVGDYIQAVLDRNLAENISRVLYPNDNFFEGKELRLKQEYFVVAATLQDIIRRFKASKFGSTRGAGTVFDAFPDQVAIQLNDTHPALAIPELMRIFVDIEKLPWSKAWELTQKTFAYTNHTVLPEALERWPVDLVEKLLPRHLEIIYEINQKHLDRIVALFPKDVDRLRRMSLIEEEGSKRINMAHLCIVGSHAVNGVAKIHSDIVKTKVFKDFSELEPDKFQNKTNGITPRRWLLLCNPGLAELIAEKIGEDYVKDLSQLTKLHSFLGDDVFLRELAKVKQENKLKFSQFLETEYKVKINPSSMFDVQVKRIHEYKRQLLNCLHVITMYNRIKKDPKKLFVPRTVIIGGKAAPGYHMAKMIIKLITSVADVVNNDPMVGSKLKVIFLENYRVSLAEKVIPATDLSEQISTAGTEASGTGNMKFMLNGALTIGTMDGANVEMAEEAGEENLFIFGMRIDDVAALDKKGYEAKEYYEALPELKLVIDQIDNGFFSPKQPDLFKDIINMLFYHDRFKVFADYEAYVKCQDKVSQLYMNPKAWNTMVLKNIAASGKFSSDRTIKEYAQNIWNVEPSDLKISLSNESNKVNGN
Sequence of UniProt Q9Y2Y1 (Q9Y2Y1 whole entry, looked up): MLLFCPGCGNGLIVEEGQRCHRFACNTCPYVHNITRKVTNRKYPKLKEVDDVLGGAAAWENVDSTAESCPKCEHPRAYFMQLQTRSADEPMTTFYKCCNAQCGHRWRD

Compound in the test: c1cn2cc(-c3ccc4cn[nH]c4c3)nc(Nc3ccc(N4CCOCC4)cc3)c2n1 [entospletinib]
Put plainly: log2 fold change, soluble protein after heating vs DMSO (PISA); higher = thermal stabilisation; K562 cells, 10 uM, 30 min; active = over 0.2 and 3.5 SD of the protein, either way, in both replicates (recomputed). A digest of the protocol: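 Values are thermal stability changes relative to control samples and are taken from duplicates. They are stated as log2 fold changes. Before quantification by TMTpro 16plex LC-MS/MS with equalised channel sums, K562 cells at 2×10^6 cells/mL were treated with 10 μM compound for 30 min, heated in aliquots for 3 min across 48°C-58°C, pooled, extracted in PBS with 0.5% NP-40 at 4°C, and centrifuged at 21,000xg for 90 min to give the soluble supernatant.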
As for POMK (UniProt Q9H5K3), the log2 fold change is -0.293 (active).
The result for PIGG (UniProt Q5H8A4) reads -0.034; that for POM121 (UniProt Q96HA1), -0.051; that for PSMB6 (UniProt P28072), 0.008.
On to PRKAB1 (UniProt Q9Y478), for which the log2 fold change is -0.145.
Take QKI (UniProt Q96PU8): the log2 fold change is 0.065.
Consider PRIM2 (UniProt P49643), for which the log2 fold change is 0.
The same measure for PKM (UniProt P14618): -0.04; for POLR2A (UniProt P24928): 0.162; for PPP2R5E (UniProt Q16537): -0.078.
POLB (UniProt P06746): the log2 fold change was -0.156.
The result for PYGL (UniProt P06737) reads -0.088; that for PTRH2 (UniProt Q9Y3E5), 0.019.
The result for PJA2 (UniProt O43164) reads -0.009.
In the case of PNPLA4 (UniProt P41247), the log2 fold change is 0.003.
Regarding PTEN isoform 2 (UniProt P60484), the log2 fold change is 0.025.
The same measure for PTP4A1 (UniProt Q93096): 0.
On to POLR3K (UniProt Q9Y2Y1), for which the log2 fold change was 0.113.
The result for PSMC1 (UniProt P62191) reads 0.006; that for PDIK1L (UniProt Q8N165), 0.06.
Turning to PURA (UniProt Q00577), the log2 fold change was 0.176.
Regarding PRPSAP2 (UniProt O60256), the log2 fold change was -0.008.
The same measure for PPP4R3B (UniProt Q5MIZ7): -0.064; for PTPN12 (UniProt Q05209): -0.041.
Consider PSMD11 (UniProt O00231), for which the log2 fold change is 0.017.
For PGM3 isoform 4 (UniProt O95394), the log2 fold change was -0.047.
With PRKAA1 isoform 2 (UniProt Q13131), the log2 fold change was -0.015.
The same measure for PSD3 (UniProt Q9NYI0): -0.013; for PTRHD1 (UniProt Q6GMV3): 0.064.
With POLR2M (UniProt Q6EEV4), the log2 fold change was 0.056.
The same measure for PCTP (UniProt Q9UKL6): -0.072; for PPIL2 (UniProt Q13356): -0.027; for POLR2M (UniProt P0CAP2): -0.059.
With PLCG1 isoform 2 (UniProt P19174), the log2 fold change was 0.021.
In the case of PDCD4 (UniProt Q53EL6), the log2 fold change is -0.002.
The same measure for PML (UniProt P29590): 0.073.
The same measure for POLD1 (UniProt P28340): 0.001; for POLA2 (UniProt Q14181): -0.047.
The result for POLR2B (UniProt P30876) reads 0.193.
